Compounds without any hit were thinned out: in the full panel of roughly 83,000, 20% have a hit.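 A percent growth of 40 corresponds to 60% growth inhibition; 0 means no net growth; -100 means all cells died. Active threshold: below 10.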 A number with no mark means an inactive call. The source made the active and inactive calls.

Among the test systems are SK-MEL-2 melanoma; EKVX NSCLC; SN12C renal; TK-10 renal; ACHN renal; CAKI-1 renal; A498 renal; CCRF-CEM leukemia; MOLT-4 leukemia; SR leukemia; RPMI-8226 leukemia; OVCAR-8 ovarian; OVCAR-5 ovarian; OVCAR-4 ovarian; SK-OV-3 ovarian; IGROV1 ovarian; OVCAR-3 ovarian; HS 578T breast; NCI/ADR-RES ovarian.
What all share (experiment): NCI-60 one-dose screen, 48 h (100 = growth as untreated, 0 = no growth, -100 = all killed)
Settings in all cases: 10 µM unless noted

As for `COc1cc(/C=C/C(=O)c2cnn(-c3cc(=O)[nH]c4ccc(C)cc34)c2C)cc(OC)c1OC`, the growth is -73.1% (active) in the experiment on SK-MEL-2 melanoma; -9.39% (active) in the experiment on EKVX NSCLC; 10.4% in the experiment on SN12C renal; 37.8% in the experiment with TK-10 renal; -8.39% (active) in the experiment on ACHN renal; 16.4% in the experiment with CAKI-1 renal. The growth was 8.36% (active) with A498 renal; -22.2% (active) with CCRF-CEM leukemia; -8.06% (active) in the experiment with MOLT-4 leukemia; -8.63% (active) with SR leukemia; -40.2% (active) with RPMI-8226 leukemia; 11.5% in the experiment with OVCAR-8 ovarian. Moreover, the growth in the experiment on OVCAR-5 ovarian was -37.3% (active); in the experiment with OVCAR-4 ovarian, 39.3%; with SK-OV-3 ovarian it was 24.7%; with IGROV1 ovarian it was -1.52% (active); with OVCAR-3 ovarian, -50.1% (active); in the experiment with HS 578T breast it was 52.5%. Further, the growth in the experiment on NCI/ADR-RES ovarian was -11.1% (active).
For the molecule `Oc1cncc(-c2ccc3ncnc(N4CCc5cc(F)c(Cl)cc54)c3c2)c1`, the growth is 66.4% in the experiment with SK-MEL-2 melanoma; 59.2% in the experiment with EKVX NSCLC; 44.2% with SN12C renal; 78.8% in the experiment with TK-10 renal; 46% in the experiment with ACHN renal; 41.5% in the experiment with CAKI-1 renal. Also, the growth in the experiment with A498 renal is -1.41% (active); with CCRF-CEM leukemia, 76.2%; in the experiment on MOLT-4 leukemia, 57.6%; in the experiment with SR leukemia, 42.5%; in the experiment on RPMI-8226 leukemia, 55.2%; with OVCAR-8 ovarian, 37.4%. The growth in the experiment on OVCAR-5 ovarian is 59.8%; in the experiment on OVCAR-4 ovarian it was 40.6%; in the experiment with SK-OV-3 ovarian it was 54.3%; in the experiment on IGROV1 ovarian, 5.56% (active); in the experiment with OVCAR-3 ovarian, 58%; with HS 578T breast, 18.1%. In addition, the growth with NCI/ADR-RES ovarian is 61.9%.
For `COC(=O)c1cc(C(=O)CBr)n2c1ccc1c3ccccc3ccc12`, the growth in the experiment with SK-MEL-2 melanoma is 113%; with EKVX NSCLC, 60.1%; with SN12C renal, 51.1%; with TK-10 renal, 84.3%; in the experiment on ACHN renal it was 17.4%; with A498 renal, 101%. In addition, the growth was 14% with CCRF-CEM leukemia; 6.44% (active) in the experiment on MOLT-4 leukemia; 2.25% (active) in the experiment on SR leukemia; 38.7% in the experiment with RPMI-8226 leukemia; 31.3% in the experiment on OVCAR-8 ovarian; 72.8% in the experiment on OVCAR-5 ovarian. Further, the growth in the experiment with OVCAR-4 ovarian was 101%; in the experiment on SK-OV-3 ovarian it was 62%; with IGROV1 ovarian, 33.5%; in the experiment with OVCAR-3 ovarian it was 103%; in the experiment with HS 578T breast, 61%; with NCI/ADR-RES ovarian, 57.4%.
`CN(C)CCCc1ccc(Nc2cnn(C)c(=O)c2Cl)cc1`: the growth with SK-MEL-2 melanoma was 112%; in the experiment on EKVX NSCLC, 98.1%; in the experiment with SN12C renal it was 100%; in the experiment on TK-10 renal, 109%; with ACHN renal, 113%; in the experiment with CAKI-1 renal it was 83.5%. Also, the growth in the experiment on A498 renal was 94.7%; in the experiment on CCRF-CEM leukemia it was 102%; with MOLT-4 leukemia, 115%; in the experiment with SR leukemia, 62.2%; in the experiment with RPMI-8226 leukemia it was 102%; in the experiment with OVCAR-8 ovarian it was 106%. The growth in the experiment on OVCAR-5 ovarian is 126%; in the experiment with OVCAR-4 ovarian, 100%; with SK-OV-3 ovarian it was 131%; in the experiment with OVCAR-3 ovarian, 105%; with HS 578T breast, 105%; in the experiment on NCI/ADR-RES ovarian it was 109%.
On to `COC(=O)c1cc(C(C)=O)n2c3ccccc3c3ccccc3c12`, for which the growth in the experiment with SK-MEL-2 melanoma is 99.2%; in the experiment with EKVX NSCLC, 69.5%; in the experiment on SN12C renal, 75.6%; with TK-10 renal, 74.3%; in the experiment on ACHN renal it was 36.4%; with CAKI-1 renal it was 44.5%. In addition, the growth in the experiment with A498 renal is 121%; in the experiment with CCRF-CEM leukemia, 85.2%; with MOLT-4 leukemia, 73.3%; in the experiment with SR leukemia it was 64.7%; in the experiment on RPMI-8226 leukemia, 87.7%; in the experiment with OVCAR-8 ovarian, 50.5%. Also, the growth was 92.6% in the experiment on OVCAR-5 ovarian; 99.3% in the experiment with SK-OV-3 ovarian; 41.5% in the experiment on IGROV1 ovarian; 73.4% in the experiment on OVCAR-3 ovarian; 29.8% with HS 578T breast; 44.6% in the experiment on NCI/ADR-RES ovarian.

These data come from PubChem BioAssay (NCI).
